Experimental data taken from PubChem BioAssay AID1851 (National Center for Advancing Translational Sciences (NCATS), 2009).
Values joined by “and” are separate entries in the source; they are usually repeats but may differ in a detail not shown here. Equal values may be shown once. In all, about 16,000 compounds went through this assay and about 2,600 (16%) were called active. About 20% were inconclusive and are not listed. Calls follow the shape of the dose curve; as a rule, active = well fitted curve in the direction sought with a large enough effect; inconclusive = small, poorly fitted or top-dose-only effect, or effect the other way; inactive = no such curve, though single readings can be large or run the other way. These entries were drawn from the full list. Peptide text beside a SMILES is read from it. * marks the point of attachment. Cbz = O=C(OCc1ccccc1)*
% is scaled to controls: 0 for no effect and ±100 for the full control effect.

The compounds below were run against Cytochrome P450 2D6 (Homo sapiens) (UniProt P10635) (assay: Cytochrome panel assay with activity outcomes). Conditions: recombinant CYP, pro-luciferin dealkylation, luminescence, p450-cyp2d6; series mostly up to 57.1 µM.
Cytochrome P450 2D6 (Homo sapiens), sequence (P10635 whole entry, looked up): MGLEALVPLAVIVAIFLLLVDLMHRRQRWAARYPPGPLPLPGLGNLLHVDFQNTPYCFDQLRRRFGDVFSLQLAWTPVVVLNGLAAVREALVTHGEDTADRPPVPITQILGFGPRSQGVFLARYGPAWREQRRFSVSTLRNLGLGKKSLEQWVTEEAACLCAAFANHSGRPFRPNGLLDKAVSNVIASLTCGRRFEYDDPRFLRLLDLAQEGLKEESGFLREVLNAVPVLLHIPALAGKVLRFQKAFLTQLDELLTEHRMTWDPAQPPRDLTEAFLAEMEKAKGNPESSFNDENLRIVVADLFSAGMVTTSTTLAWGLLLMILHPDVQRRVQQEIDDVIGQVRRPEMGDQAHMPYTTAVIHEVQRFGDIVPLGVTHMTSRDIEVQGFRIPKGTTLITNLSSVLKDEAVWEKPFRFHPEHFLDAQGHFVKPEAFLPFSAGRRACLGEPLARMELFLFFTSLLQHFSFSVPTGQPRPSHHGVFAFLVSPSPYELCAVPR
Cc1ccc(C(CC(=O)c2ccco2)SCCO)cc1 (stereo unspecified) was tested, and the AC50 was “inactive”.
With CS(=O)(=O)Nc1cccc(-c2ccc3ncnc(NC4CC4)c3c2)c1 the AC50 was “inactive”.
For S=C(S)NCCN1CCNCC1, the activity, negative = inhibition was -7.83% [at 11.4 µM] (inactive).
CSc1ncnc2c1ncn2[C@@H]1O[C@@H](CO)[C@H](O)O[C@@H]1O was tested, and the activity, negative = inhibition was 14.1% [at 11.4 µM] (inactive).
CCOC(=O)CN1C(=O)Nc2ccc(Br)cc2C1c1ccccc1 (stereo unspecified) was tested, and the AC50 was “inactive”.
With Nc1ncnc2c1ncn2[C@@H]1O[C@@H](C(=O)NC2CC2)[C@H](O)[C@@H]1O the AC50 was “inactive”.
With O=C1NCN(c2ccccc2)C12CCN(CCCC(c1ccc(F)cc1)c1ccc(F)cc1)CC2 the AC50 was 10 µM (active) and 1.58 µM (active).
In the case of CCCNC(=O)OC[C@@H]1O[C@H](CCO/N=C2\c3cc(OC)ccc3O[C@H](c3cccc(OC)c3)[C@H]2O)C=C[C@@H]1Oc1ccc(OC)cc1, the activity, negative = inhibition is reported as -1.45% [at 11.4 µM] (inactive).
Nc1cc(C(=O)O)[nH]c(=O)n1 was tested, and the activity, negative = inhibition was 6.45% [at 11.4 µM] (inactive).
With CCCN(CCc1ccccc1)[C@H]1CCc2c(O)cccc2C1 the AC50 was 0.501 µM (active).
With COc1ccc(OC)c(NC(=O)[C@H]2CC=CC[C@H]2C(=O)O)c1 the AC50 was “inactive”.
With COc1cccc(OC)c1C(=O)Nc1cc(C)on1 the AC50 was “inactive”.
O=C(O)CCCCCNC(=O)c1ccncc1 was tested, and the AC50 was “inactive”.
With Cc1ccc(N=Nc2ccc(N)cc2C)c(S(N)(=O)=O)c1 the activity, negative = inhibition was 3.5% [at 11.4 µM] (inactive).
COc1c(O)ccc2c1CN1CCc3cc4c(cc3[C@@H]1C2)OCO4 was tested, and the AC50 was 0.158 µM (active).
With COc1ccc(C(=O)N2CCC[C@@]3(CCN(Cc4ccc(C#N)cc4)C3)C2)cc1 the AC50 was “inactive”.
Cc1[nH]nc(-c2ccc(OCc3cnn(-c4ccccc4)c3)cc2O)c1Oc1ccc(F)cc1 was tested, and the AC50 was 7.08 µM (active).
In the case of C=CC1=C(C(=O)O)N2C(=O)[C@@H](NC(=O)/C(=N\OCC(=O)O)c3csc(N)n3)[C@@H]2SC1, the activity, negative = inhibition is reported as -1.18% [at 25.6 µM] (inactive).
In the case of COC(=O)c1ccc(NC(C)=O)o1, the AC50 is reported as “inactive”.
In the case of C=CCn1c(-c2cccn(Cc3ccccc3)c2=O)n[nH]c1=S, the AC50 is reported as “inactive”.
In the case of O=C(Nc1cccc(Br)c1)/C(=C\c1cccnc1)NC(=O)c1ccco1, the AC50 is reported as “inactive”.
For COC(=O)c1ccc(NC(=O)Cn2nc(-c3ccncc3)nc2SCC(=O)Nc2nccs2)cc1, the AC50 was 10 µM (active).
In the case of Cc1ccc(S(=O)(=O)N(C)c2cc(S(=O)(=O)N3CCC(C)CC3)c(C)cc2C)cc1, the AC50 is reported as “inactive”.
For COc1cccc2cc3c(=O)oc4ccccc4c3nc12, the AC50 was “inactive”.
With Cc1cc(NC(=O)c2ccco2)ccc1-n1cnnn1 the AC50 was “inactive”.
In the case of NC(=O)OC[C@H](O)COc1ccc(Cl)cc1, the AC50 is reported as “inactive”.
In the case of O=c1c(-c2cccc(Cl)c2)nc2cncnc2n1C1CC1, the AC50 is reported as “inactive”.
O=C(c1cnccn1)N1CCC2(CC1)CCN(c1ccccn1)CC2 was tested, and the AC50 was “inactive”.
In the case of Cc1c(NC(=O)C(C)N2C(=O)c3ccccc3C2=O)c(=O)n(-c2ccccc2)n1C (stereo unspecified), the AC50 is reported as “inactive”.
For CON1C(=O)C(=O)N(OC)C(C)(C)C1C (stereo unspecified), the AC50 was “inactive”.
With CN(C)C(=O)c1ccc(-c2nc(-n3ccnc3)c3ccccc3n2)cc1 the AC50 was 15.8 µM (active).
For COc1ccc(C2=CSC(/N=C/c3ccc(F)cc3)=NN2)cc1, the AC50 was “inactive”.
With c1ccc2cc(Sc3ncnc4c3oc3ccccc34)ccc2c1 the AC50 was “inactive”.
C=CCNC(=O)c1ccccc1Cl was tested, and the AC50 was “inactive”.
With O=C(NCCNC[C@@H](O)COc1ccc(O)cc1)N1CCOCC1 the AC50 was “inactive”.
For Cc1ccc(C(=O)NCc2ccc(N3CCN(C(=O)OC(C)(C)C)CC3)cc2)cc1, the AC50 was “inactive”.
With Cn1c(=O)c(-c2cccc(C#N)c2)nc2cnc(Oc3ccccc3)nc21 the AC50 was “inactive”.
With COC(=O)c1cc(OC)c(OC)cc1NC(=O)CSc1ccccc1 the AC50 was “inactive”.
For COc1ccc([C@@H](Nc2ccccn2)c2cc(C(C)(C)C)cc(C(C)(C)C)c2O)cc1, the activity, negative = inhibition was -16.7% [at 11.4 µM] (inactive).
For Cc1ccc(S(=O)(=O)c2cc(N3CCOCC3)nc(-c3ccccc3)n2)cc1, the AC50 was “inactive”.
CCc1ccc(NC(=O)Cn2nc(C(F)(F)F)c3c2CCC3)cc1 was tested, and the AC50 was “inactive”.
With CCN(CC)c1ccc(NC(=O)CSc2nnc3nc(C)cc(C)n23)cc1 the AC50 was “inactive”.
With O=C1C=C(NCCc2cc(Br)c(O)c(Br)c2)C(=O)c2ncccc21 the AC50 was 1.58 µM (active).
In the case of Cc1ccc(N2CCN(CCC(=O)O)CC2)cc1, the activity, negative = inhibition is reported as -9.16% [at 11.4 µM] (inactive).
COC(=O)[C@H]1C[C@@H]1[C@H](NC(=O)c1cc(C)on1)c1ccccc1 was tested, and the AC50 was “inactive”.
For Cc1ccc(C2(C)NC(=O)N(CC(=O)Nc3cc(C)on3)C2=O)cc1 (stereo unspecified), the AC50 was “inactive”.
For Nc1nc(Br)c2c(F)cccc2c1-c1ccc(F)cc1, the AC50 was “inactive”.
O=C1[C@@H]2C=CC=CC2=NC(=S)N1CCN1CCC(=C(c2ccc(F)cc2)c2ccc(F)cc2)CC1 was tested, and the AC50 was 12.6 µM (active).
For COC(=O)N1CCC2(CCCN(c3ccc(-c4ccccc4)cc3)C2)CC1, the AC50 was “inactive”.
In the case of O=[N+]([O-])c1ccc(/C=N/Nc2cc(Cl)nc(-c3ccccc3)n2)cc1, the AC50 is reported as “inactive”.
For COCC(=O)N1CCC2(CC1)CN(Cc1ccc(C#N)cc1)C2, the AC50 was “inactive”.
COc1cccc(Nc2ncc3nc(C)c(=O)n(C4CC4)c3n2)c1 was tested, and the AC50 was “inactive”.
With COc1ccc(C2C3=C(CC(C)(C)CC3=O)Oc3ncn(CC(C)C)c(=N)c32)cc1 (stereo unspecified) the AC50 was 1 µM (active).
With CCCn1nc2cc(C(=O)NCCCCc3ccccc3)ccc2c1OCC the AC50 was 7.94 µM (active).
With Fc1cccc(F)c1C(Nc1nncs1)Nc1nncs1 the activity, negative = inhibition was 19.1% [at 11.4 µM] (inactive).
In the case of C#CCCCO/N=C1/C[C@@H](O)[C@@H](O)[C@@H]2[C@@H]3C(=O)N(Cc4ccccc4)C(=O)[C@H]3CC[C@H]12, the activity, negative = inhibition is reported as 15.7% [at 11.4 µM] (inactive).
In the case of COc1ccc(NC(=O)CCNS(=O)(=O)c2ccc3c(c2)c(=O)n(C)c(=O)n3C)cc1, the AC50 is reported as “inactive”.
For O=C1CN2CCN(CC2)CC(=O)Nc2ccc(cc2)S(=O)(=O)c2ccc(cc2)NC(=O)CN2CCN(CC2)CC(=O)Nc2ccc(cc2)S(=O)(=O)c2ccc(cc2)N1, the activity, negative = inhibition was 0.0037% [at 11.4 µM] (inactive).
With COCCn1c(=O)c(C)nc2cnc(Oc3cccc(Cl)c3)nc21 the AC50 was “inactive”.
Cc1noc(C)c1COc1cccc(C(=O)OCC(=O)N2CC(=O)Nc3ccccc32)c1 was tested, and the AC50 was “inactive”.
CO/N=C(\C)CCN1CCCCc2nc(C)c(C)cc21 was tested, and the AC50 was 3.98 µM (active).
For O=C(O)CNCCc1ccccc1, the activity, negative = inhibition was 3.94% [at 11.4 µM] (inactive).
For COC(=O)CCC(NC(=O)OCc1ccccc1)C(=O)NC(CC(C)C)C(=O)OC (stereo unspecified) (Cbz-Glu(OMe)-Leu-OMe; configuration not given here), the AC50 was “inactive”.
N[C@@H](C(=O)O)[C@H](CC(=O)O)c1ccc(Cl)cc1 was tested, and the AC50 was 2.51 µM (active).
In the case of O=S(=O)(c1ccccc1)N1CCC[C@@]2(CCN(Cc3nccs3)C2)C1, the AC50 is reported as 2.51 µM (active).
c1ccc(Cn2c(CN3CCCC3)nc3ccccc32)cc1 was tested, and the AC50 was 8.91 µM (active).
In the case of CN(C)c1ccc(-c2nc(N(C)Cc3ccco3)c3ccccc3n2)cc1, the AC50 is reported as 12.6 µM (active).
In the case of O=c1c(-c2ccccc2)nc2cncnc2n1C1CC1, the AC50 is reported as “inactive”.
For COc1ccc2sc3ccccc3c(=O)c2c1OC, the AC50 was “inactive”.
With C=CCSC1=Nc2sccc2C2=NC(=O)CN12 the AC50 was “inactive”.
In the case of CC(C)Oc1ccc2ccccc2c1C=O, the AC50 is reported as “inactive”.
In the case of CN1CCN(c2ncc3nc(-c4cc(F)cc(F)c4)c(=O)n(CCc4ccccc4)c3n2)CC1, the AC50 is reported as “inactive”.
For Clc1ccc(-c2nnc(-c3cccc4ccccc34)o2)cc1Cl, the activity, negative = inhibition was 17.5% [at 11.4 µM] (inactive).
For C1CNCCOCCNCCN1, the AC50 was “inactive”.
For Nc1nc(=S)[nH]c2c1C1(CCCC1)Cc1ccccc1-2, the AC50 was “inactive”.
With COc1cc(/C=C2/C(=N)N3OC(C)=CC3=NC2=O)ccc1OCCOc1ccc(C)cc1 the AC50 was “inactive”.
For O=S(=O)(O)[C@@H](c1ccccc1)[C@@H](O)c1ccccc1, the activity, negative = inhibition was 4.68% [at 11.4 µM] (inactive).
CCN(CC)S(=O)(=O)c1ccc2c(c1)nc(SCC(=O)N1CCOCC1)n2-c1ccccc1OC was tested, and the AC50 was “inactive”.
In the case of CCCNC(=O)OC[C@@H]1O[C@H](CCO/N=C\[C@@H](C)[C@H](OCc2ccccc2)C(C)C)C=C[C@@H]1Oc1ccc(OC)cc1, the activity, negative = inhibition is reported as -8.99% [at 11.4 µM] (inactive).
For CCN(CC)CCOc1ccc(/C(=C(\Cl)c2ccccc2)c2ccccc2)cc1, the AC50 was 5.01 µM (active).
For COc1cccc(-c2cc(NCc3cccs3)ncn2)c1, the AC50 was 12.6 µM (active).
With CN(C)CC[C@H](c1ccc(Br)cc1)c1ccccn1 the AC50 was 15.8 µM (active) and 25.1 µM (active).
CCOC(=O)/C(=C/Nc1ccccc1)[N+](=O)[O-] was tested, and the AC50 was “inactive”.
Cc1ccc(NC(=O)Nc2nc(-c3ccc(C)s3)cs2)cc1 was tested, and the AC50 was “inactive”.
For O=C(O)C[C@H](NC(=O)CP(=O)(O)O)C(=O)O.[NH-][C@@H]1CCCC[C@@H]1[NH-].[Pt], the activity, negative = inhibition was 7.2% [at 11.4 µM] (inactive).
With CO/N=C(\C(=O)N[C@@H]1C(=O)N2C(C(=O)O)=C(COC(C)=O)CS[C@@H]12)c1csc(N)n1 the AC50 was “inactive”.
With COCCNc1nc(-c2cccc(NS(C)(=O)=O)c2)nc2ccccc12 the AC50 was “inactive”.
For COC(=O)N1CC(=O)N(OC)C1c1ccc(Cl)cc1Cl (stereo unspecified), the AC50 was “inactive”.
S=C1N[C@H](c2ccccc2)N[C@H](c2ccccc2)S1 was tested, and the AC50 was 3.98 µM (active).
In the case of COC(=O)[C@@H]1CC[C@H](C)[C@@H](c2ccc(C)cc2)N1C(=O)c1ccc(/C=N\O[C@@H]2O[C@H](COC(C)=O)[C@H](OC(C)=O)[C@H](OC(C)=O)[C@H]2OC(C)=O)cc1, the activity, negative = inhibition is reported as -6.2% [at 11.4 µM] (inactive).
With Cc1cc(C)cc(C(=O)N(C)[C@H](Cc2ccc(-c3ccccc3)cc2)C(=O)N[C@@H](Cc2c[nH]c3ccccc23)C(=O)O)c1 the AC50 was “inactive”.
For CO[C@@H]1COC(=O)C/C=C\[C@H](C)[C@H](OC)COC(=O)[C@H]2CCCN2C(=O)C/C=C\[C@H]1C, the activity, negative = inhibition was 6.57% [at 11.4 µM] (inactive).
With CCOc1ccc(-c2nn(-c3ccccc3)cc2/C=C2\SC(N)=NC2=O)cc1C the AC50 was “inactive”.
With CN1CCc2cc(Cl)c(O)cc2[C@H](c2ccccc2)C1 the AC50 was 0.631 µM (active).
For C/C(=N/Nc1ccc2ccccc2n1)c1ccccc1O, the AC50 was 0.794 µM (active).
In the case of O=C(N/N=C/c1c(Nc2cccc(C(F)(F)F)c2)nc2ccccn2c1=O)c1ccccc1, the AC50 is reported as “inactive”.
With CSc1nc2ccccc2cc1/C=C(\C#N)c1cccc(Cl)c1 the AC50 was “inactive”.
In the case of Cc1ccccc1-c1nc(CS(=O)CC(=O)NCCN2CCN(Cc3ccccc3)CC2)c(C)o1 (stereo unspecified), the AC50 is reported as 14.1 µM (active).
With COc1ccc(C2(CNC(=O)/C=C/c3ccco3)CCCC2)cc1OC the AC50 was “inactive”.
In the case of CCN(CC)CCCNC(=O)C1CCC(=O)N(c2ccc(OC)cc2)C1c1ccc(F)cc1 (stereo unspecified), the AC50 is reported as “inactive”.
For NC/C=C\C(=O)O, the AC50 was “inactive”.
